Each structure is given as a SMILES string. Inconclusive results are not listed. A call without a number means that no potency is given here. The source made the active and inactive calls. Calls come from the whole dose curve; as a rule, active = well fitted cell-killing curve with a large enough effect; inconclusive = small, poorly fitted or top-dose-only effect; inactive = flat fitted curve, though single readings scatter.
Potency is the fitted concentration of half-maximal effect.

The nature of this assay: DAPI mCherry counterscreen qHTS for Zika virus inhibitors. Note: nearly all actives have a fitted effect of over 55% in size. As to conditions: Vero cells, DAPI nuclear count cytotoxicity, imaging 48-72 h, infected with Zika reporter virus, MOI 1; series mostly up to 32.6 µM. The gist of the method: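 Imaging read-out after fixation and Hoechst nuclear staining: percent infection from mCherry-positive cells (above 3 SD of negative controls) and nuclear counts. Setup: Vero cells pre-plated overnight, compound added, infected with ZIKV-mCherry (MOI 1), 48-72 hrs, 37 degrees C.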
On the technique in general: A counterscreen serves to expose hits that act by an unwanted route or on another target.
On to `O=C(O)CSc1nc2ccc(NC(=O)COc3ccc(Cl)cc3)cc2s1`, for which the Potency result was “inactive”.

As for `O=C(Nc1ccccc1)c1ccc2c(O)c(S(=O)(=O)c3ccc(Cl)cc3)c(=O)[nH]c2c1`, the Potency entry was “inactive”.

For `Cc1oc2c(cc(NS(=O)(=O)c3ccc(Br)cc3)c3ccccc32)c1C(=O)OCc1ccccc1`, the Potency entry is “inactive”.

Take `O=C1NC(=O)c2cc(Nc3ccccc3)c(Nc3ccccc3)cc21`: the Potency was 31.6 µM (active).

In the case of `O=C1c2c(O)ccc([N+](=O)[O-])c2C(=O)c2c([N+](=O)[O-])ccc(O)c21`, the Potency was 39.8 µM (active).

As to `O=C(O)c1c(Sc2ccccc2)c2cc(Cl)ccc2n1Cc1ccc(Cl)cc1`, the Potency is 12.6 µM (active).

On to `Cc1ccc(NC(=O)c2ccc3c(O)c(S(=O)(=O)c4ccccc4)c(=O)[nH]c3c2)cc1Cl`, for which the Potency result is “inactive”.

As to `Cc1cc(-c2ccc(N=Nc3ccc4c(S(=O)(=O)O)cc(S(=O)(=O)O)c(N)c4c3O)c(C)c2)ccc1N=Nc1ccc2c(S(=O)(=O)O)cc(S(=O)(=O)O)c(N)c2c1O`, the Potency result is “inactive”.

For the compound `Cc1cc(S(=O)(=O)Nc2ccc(C(=O)O)cc2)c(C)c(S(=O)(=O)c2ccc(Cl)cc2)c1`, the Potency result was “inactive”.

`CN(C)CC[C@H](CSc1ccccc1)Nc1ccc(S(=O)(=O)NC(=O)c2ccc(N3CCN(Cc4ccccc4-c4ccc(Cl)cc4)CC3)cc2)cc1[N+](=O)[O-]`: the Potency is 5.01 µM (active).

Take `CCOc1ccc(-c2ccc(Cn3c(CC(C)(C)C(=O)O)c(SC(C)(C)C)c4cc(OCc5ccc(C)cn5)ccc43)cc2)cn1`: the Potency is 17.8 µM (active).

In the case of `Oc1c(Cl)cc(Cl)cc1Sc1cc(Cl)cc(Cl)c1O`, the Potency entry is “inactive”.

As for `COc1cc2c(c(O)c1OC/C=C(\C)CC/C=C(/C)CCC=C(C)C)CN(C(CCC(=O)O)C(=O)O)C2=O` (centres undefined), the Potency was 7.94 µM (active).

Regarding `O=C(O)c1ccc(C2Nc3ccccc3-c3nnc(SCc4ccc(Cl)cc4)nc3O2)cc1` (centres undefined), the Potency result is “inactive”.

As for `Cc1ccc(C(=O)Nc2ccc(S(=O)(=O)O)c3cc(S(=O)(=O)O)cc(S(=O)(=O)O)c23)cc1NC(=O)c1cccc(NC(=O)Nc2cccc(C(=O)Nc3cc(C(=O)Nc4ccc(S(=O)(=O)O)c5cc(S(=O)(=O)O)cc(S(=O)(=O)O)c45)ccc3C)c2)c1`, the Potency result is “inactive”.

In the case of `Cc1ccc(S(=O)(=O)Nc2cc(SCC(=O)O)c(O)c3ccccc23)cc1[N+](=O)[O-]`, the Potency is 8.91 µM (active).

Consider `CC(C)(Sc1ccc(CCN(CCCCC2CCCCC2)C(=O)NC2CCCCC2)cc1)C(=O)O`, for which the Potency was 14.1 µM (active).

With `O=c1c(O)c(Br)ccc2c(Br)c(O)c(O)c(O)c12`, the Potency entry is “inactive”.

On to `Cc1cccc(C)c1-n1c(SCC(=O)Nc2ccc(C(=O)O)cc2)nnc1-c1cccc([S+](=O)([O-])N2CCCC2)c1`, for which the Potency entry is “inactive”.

As to `O=C(Nc1cccc(C(=O)OCc2cc(=O)n3nc(C4CC4)sc3n2)c1)c1cccc(Cl)c1`, the Potency entry is “inactive”.

Regarding `O=c1c(O)c(-c2ccc(O)c(O)c2)oc2cc(O)ccc12`, the Potency result is “inactive”.

In the case of `CCCCc1nn2c(=O)cc(COC(=O)c3ccc(NC(=O)c4ccccc4Cl)cc3)nc2s1`, the Potency was 22.4 µM (active).

Take `CC1(C(=O)O)NCCc2cc(O)c(O)cc21` (centres undefined): the Potency entry is “inactive”.

Turning to `O=S(=O)(O)c1cc(O)c2c(N=Nc3ccc(Nc4ccccc4)c4c(S(=O)(=O)O)cccc34)cc(S(=O)(=O)O)cc2c1`, the Potency result is “inactive”.

On to `Cc1nc(N=Nc2ccc(S(=O)(=O)O)cc2S(=O)(=O)O)c(COP(=O)(O)O)c(C=O)c1O`, for which the Potency entry is “inactive”.

In the case of `O=C(O)COc1ccccc1C1Nc2ccccc2-c2nnc(SCc3ccc(Cl)cc3)nc2O1` (centres undefined), the Potency entry is “inactive”.

For `COc1cc(-c2ccc(N=Nc3ccc4c(S(=O)(=O)O)cc(S(=O)(=O)O)c(N)c4c3O)c(OC)c2)ccc1N=Nc1ccc2c(S(=O)(=O)O)cc(S(=O)(=O)O)c(N)c2c1O`, the Potency entry is “inactive”.

For the compound `Nc1c(S(=O)(=O)O)cc(Nc2ccc(Nc3nc(Cl)nc(Nc4ccc(S(=O)(=O)O)cc4)n3)c(S(=O)(=O)O)c2)c2c1C(=O)c1ccccc1C2=O`, the Potency entry was “inactive”.

In the case of `O=C(OCc1cc(=O)n2nc(C3CC3)sc2n1)c1ccc(NC(=O)c2ccccc2Cl)cc1`, the Potency entry was “inactive”.

Consider `COc1cccc(-n2nc(C(=O)O)cc2-c2ccc(C3CCCCC3)c(Cl)c2)c1`, for which the Potency was 35.5 µM (active).

With `CCOC(=O)c1ccc(N2C(=O)c3n[nH]c(-c4cccs4)c3C2c2ccc(C(C)(C)C)cc2)cc1` (centres undefined), the Potency was 10 µM (active).

Regarding `O=C(O)CCc1ccc(-c2ccc(Cl)cc2)n1-c1cccc(C(F)(F)F)c1`, the Potency was 25.1 µM (active).

As for `Cc1c(C)n(Cc2ccc(-c3ccccc3C(=O)O)cc2)c2ccc(C(=O)N[C@@H](C)c3ccc([N+](=O)[O-])cc3)cc12`, the Potency was 35.5 µM (active).

Turning to `CCc1oc2ccccc2c1C(=O)c1cc(Br)c(O)c(Br)c1`, the Potency is 11.2 µM (active).

Source of the values: PubChem BioAssay AID1347156 (National Center for Advancing Translational Sciences (NCATS), 2019).
